Test results from article PMC4336329 (PLoS ONE, 2015).
Out of some 310,000 compounds screened, about 14,000 (4.5%) showed an effect of 50% or more. Effects have a minus sign here. Many of the other results were omitted from the sample, so strong results are more common in it than they were.

target: human ether-à-go-go-related gene (hERG) potassium channel (human, UniProt Q12809); assay: primary screen, population patch clamp on CHO cells stably expressing hERG; higher = less effect of the substance
Sequence (Q12809 whole entry, looked up): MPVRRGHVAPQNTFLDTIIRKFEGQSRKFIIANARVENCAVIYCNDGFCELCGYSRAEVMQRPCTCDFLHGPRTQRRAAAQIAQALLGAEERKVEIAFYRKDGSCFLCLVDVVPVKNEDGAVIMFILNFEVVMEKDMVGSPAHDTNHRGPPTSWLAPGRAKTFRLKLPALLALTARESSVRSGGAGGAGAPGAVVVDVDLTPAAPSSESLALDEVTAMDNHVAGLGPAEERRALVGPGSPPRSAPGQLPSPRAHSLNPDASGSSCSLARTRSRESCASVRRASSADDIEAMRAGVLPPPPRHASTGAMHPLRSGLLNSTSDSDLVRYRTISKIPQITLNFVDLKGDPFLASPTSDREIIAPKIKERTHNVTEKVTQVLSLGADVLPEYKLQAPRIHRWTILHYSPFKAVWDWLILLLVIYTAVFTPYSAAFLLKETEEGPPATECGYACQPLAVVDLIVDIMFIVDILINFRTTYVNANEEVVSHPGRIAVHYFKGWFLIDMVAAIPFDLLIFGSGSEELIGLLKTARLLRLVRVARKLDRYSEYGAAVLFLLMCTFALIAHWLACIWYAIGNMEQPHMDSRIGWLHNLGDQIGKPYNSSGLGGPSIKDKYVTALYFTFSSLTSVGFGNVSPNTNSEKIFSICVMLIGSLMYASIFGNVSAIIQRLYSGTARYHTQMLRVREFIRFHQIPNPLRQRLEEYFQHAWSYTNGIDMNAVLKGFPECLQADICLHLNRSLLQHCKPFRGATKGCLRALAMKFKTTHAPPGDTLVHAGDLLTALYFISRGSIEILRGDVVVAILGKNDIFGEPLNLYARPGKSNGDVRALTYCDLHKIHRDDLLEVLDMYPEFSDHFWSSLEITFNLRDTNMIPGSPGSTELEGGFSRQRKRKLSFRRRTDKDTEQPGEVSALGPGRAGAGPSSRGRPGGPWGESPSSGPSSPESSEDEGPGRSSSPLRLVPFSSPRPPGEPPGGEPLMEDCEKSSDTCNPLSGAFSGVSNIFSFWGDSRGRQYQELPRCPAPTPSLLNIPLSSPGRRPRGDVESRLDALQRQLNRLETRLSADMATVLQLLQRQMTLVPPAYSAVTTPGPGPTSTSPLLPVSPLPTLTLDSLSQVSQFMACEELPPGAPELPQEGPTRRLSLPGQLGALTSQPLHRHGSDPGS
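Note: peak tail current of the secondary pulse compared with the same well before compound.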

Compound	hERG current change (%, negative = inhibition) at 10uM [%]
CC(=O)c1sc(NC(=O)C2CC(=O)N(Cc3ccco3)C2)nc1-c1ccccc1 (stereo not shown)	-59.4
CCN(CC)CCCn1c2c(c(SCC(=O)Nc3nc4ccccc4s3)nc1=O)CCC2	-71.2
COC(=O)c1cc(S(=O)(=O)NCC2CCN(Cc3cc(C)ccc3C)CC2)c[nH]1	-11
Clc1ccc2c(NCc3ccccc3)ccnc2c1	-45.5
CS(=O)(=O)Nc1ccc(C2=NN(C(=O)c3ccccc3)C(c3cccs3)C2)cc1 (stereo not shown)	-59.6
CCOC(=O)c1nn(-c2ccc(F)cc2)c2c1CC/C2=C/c1ccccc1	8.7
CN1CCN(Cc2c(C(=O)N/N=C/c3cccc(Br)c3)nnn2-c2nonc2N)CC1	-74.8
Cc1nn(CC(=O)NCCN2CCCCC2C)c(=O)c2cc(-c3ccccc3)nn12 (stereo not shown)	-48.4
Cc1ccc(/C=C/c2nnc(-c3ccc(C)cc3)o2)cc1	11.3
O=C(Nc1nnc(-c2ccco2)s1)C1CC1	-10.2
CC1=CC(c2ccc(Cl)cc2)n2ncnc2N1 (stereo not shown)	-9.02
O=C1CCCCC/C1=N/Nc1ccc(OCc2ccccc2)cc1	17.3
CCN(CC)CCC(c1ccc(OC)cc1)c1c(O)cc(OC)cc1OC (stereo not shown)	-66.4
COc1ccc(OCC(=O)Nc2ccccc2C(=O)NC2CC2)cc1	-13.4
CCOC(=O)COc1ccc2c(c1)C(=O)CC1(CCN(C(C)=O)CC1)O2	-19.7
COc1cccc(CC2(CO)CCN(CC3=CC[C@H]4C[C@@H]3C4(C)C)CC2)c1	-44.2
O=C(OCN1C(=O)c2ccccc2C1=O)c1cccc(S(=O)(=O)N2CCOCC2)c1	-3.06
c1ccc(C2(c3ccccc3)OCC(Cn3cncn3)O2)cc1 (stereo not shown)	-0.819
CC(C)C[C@H](NC(=O)N1c2ccccc2NC(=O)[C@@H]1C(C)C)C(=O)N[C@@H](Cc1ccccc1)C(=O)O	-2.11
CN1C(=O)C2ON(c3ccccc3)C(c3cccs3)C2C1=O (stereo not shown)	-13.6
CC(=O)N1c2ccc(S(=O)(=O)N3CCCC3C(=O)Nc3cccc(F)c3)cc2CC1C (stereo not shown)	-32.8
CCN1CCc2nc(N)oc2CC1.Cl	1.67
CC1CCCCN1S(=O)(=O)c1ccc(C(=O)N2CCOCC2)cc1 (stereo not shown)	16.8
S=C(NCCCN1CCOCC1)N1CCN(c2cccc(Cl)c2)CC1	-40.2

Compound	hERG current change (%, negative = inhibition) at 10uM [%]
COc1ccc(C(=O)Nc2ccnn2C2CCN(Cc3ccncc3)CC2)cc1	-8.86
Cn1cc(CN2CCC(Oc3ccc(C(=O)N4CCCC4)cc3)CC2)cn1	9.86
O=c1cc(CN2CCOCC2)c2ccc(O)c(O)c2o1	10.1
Cc1ccc2c(c1)c1c(n2CC(O)CN2CCOCC2)CCCC1.Cl (stereo not shown)	9.32
c1cc2c(cc1-c1[nH]ncc1CN1C[C@H]3CC[C@H]1C3)OCO2	-3.58
Cc1nnc(NC(=O)c2ccc(S(=O)(=O)N3CC(C)OC(C)C3)cc2)o1 (stereo not shown)	12.6
COc1ccc(-n2c(N)c(C(=O)NCc3ccco3)c3nc4ccccc4nc32)cc1OC	16.7
CCN(CC(=O)Nc1c(F)cccc1F)C(=O)CSc1ccccc1	8.37
N#C/C(=C\c1ccc(-c2cccc([N+](=O)[O-])c2)o1)C(=O)N1CCOCC1	-6.75
N#CC(C#N)=Cc1ccc(N2CCOCC2)cc1	-10.7
Cc1ccc(OCCCCn2cnc3ccccc32)c(C)c1.O=C(O)C(=O)O	-20.5
O=C(NC1CCCCC1)c1ccc2c(=O)n(CC3CCCO3)c(=O)[nH]c2c1 (stereo not shown)	5.86
COc1ccc(N2CCN(CCNC(=O)C3CCN(S(=O)(=O)c4cccs4)CC3)CC2)cc1	-50.7
O=C(CCN1CCN(C(=O)c2ccccc2)CC1)c1ccc(Br)cc1	-29.5
COc1ccc(/C=C/C(=O)Nc2ccccc2)cc1S(=O)(=O)N1CCOCC1	-52.2
O=C1/C(=N\S(=O)(=O)c2cccs2)C([n+]2ccccc2)=C([O-])c2ccccc21	33.6
COC(=O)C1=C(C(=O)OC)[C@@H]2N(C)c3ccc(OC)cc3[C@@]23C[C@@H](C(=O)OC)N(C(=O)NCCBr)C3=N1	-32.9
O=C(CN(c1ccccc1)S(=O)(=O)c1ccccc1)Nc1ccc(F)cc1	22.6
CC(C)(C)CN1CCN(Cc2cc3ccccc3[nH]2)CC1CCO (stereo not shown)	-8.03
CC(=O)c1ccc(N(CC(=O)NC2CCCCC2)C(=O)CNC(=O)c2ccco2)cc1	-7.74
Cc1ccc(C(C(=O)NCc2ccc(F)cc2)N(C(=O)c2csnn2)C2CC2)cc1 (stereo not shown)	-19.3
COc1ccc(/C=c2\sc3nc(=O)c(C)nn3c2=O)c(OC)c1	23
COc1ccccc1N1CCN(C(=O)COc2cc(C)cc(C)c2)CC1	10.8
Cc1ccc(S(=O)(=O)N2CCN(CC(=O)N/N=C\c3ccc(Cl)c([N+](=O)[O-])c3)CC2)cc1	-30.8

Compound	hERG current change (%, negative = inhibition) at 10uM [%]
CCCC(=O)N1CCN(c2ccc(NC(=O)c3cccs3)cc2Cl)CC1	-66.8
O=C(NC(=S)N1CCN(c2nc(-c3ccccc3)cs2)CC1)c1cncc(Br)c1	17
O=C(O)Cn1nnc(-c2ccc(OCc3ccccc3)cc2)n1	23.9
CCCNC(=O)C1CCN(c2cc(-c3ccccc3)nc3ncnn23)CC1	-75.8
CCCn1ncc(CN2CCN(Cc3ccsc3)C(CCO)C2)c1C (stereo not shown)	-5.55
Cn1c(=O)c(=O)n(C)c2cc(S(=O)(=O)N3CCN(Cc4ccccc4)CC3)ccc21	-63.4
CC(C)(C)OC(=O)NCCCC[C@H](NC(=O)c1nc[nH]c1C(=O)NC(c1ccccc1)c1ccccc1)C(=O)OC(C)(C)C	8.48
Cc1cc(NC(=O)c2ccc3c(c2)OCCO3)ccc1NC(=O)c1ccco1	8.5
CC(=O)Nc1cccc(C(=O)NCC2(N3CCCCC3)CCCCC2)c1	19.4
Cc1ccc(S(=O)(=O)c2nc(NCCCn3ccnc3)sc2Cl)cc1	-78.6
COc1ccc(C(CNC(=O)c2cccc(S(=O)(=O)Nc3ccccc3OC)c2)N2CCOCC2)cc1 (stereo not shown)	-46.1
Nc1nc(CSc2ncn[nH]2)nc(Nc2ccc(F)cc2)n1	6.74
Cl.Clc1ccc(SCCOCCN2CCc3ccccc3C2)cc1	-53.7
COc1ccc(N2CCN(C(CNC(=O)COc3ccccc3)c3ccco3)CC2)cc1 (stereo not shown)	-67
CN(C)S(=O)(=O)c1ccc2c(c1)C(CC(=O)O)NC2=O (stereo not shown)	6.72
CC(C)(c1ccccc1)c1ccc(OCCN)cc1.Cl	-20.2
Cc1cc(OCC(O)CNC(C)(C)C)ccc1Cl.Cl (stereo not shown)	-4.91
CCn1cc(CN2CCCC(C(=O)c3ccc(-c4ccccc4)cc3)C2)cn1 (stereo not shown)	-59.1
Cc1ccc(C(=O)NCCc2ccc(S(=O)(=O)N3CCCC3)cc2)cc1	-0.599
Cc1ccc(-c2cc([C@H]3[C@@H]4C=CCC[C@@]4(C)C(=O)N3Cc3ccccc3)ccc2F)cc1	8.75
O=C(Nc1ccc(Cl)cc1)N(Cc1cccs1)Cc1cccs1	0.899
Cc1cc(C)c(S(=O)(=O)NCC2CCC(C(=O)NCc3ccc4c(c3)OCO4)CC2)c(C)c1 (stereo not shown)	-1.15
COc1ccc(OC)c(-c2nc(CN3CCN(C(=O)c4ccco4)CC3)c(C)o2)c1	-21.9
COc1ccc(C(=O)N2CCOCC2)cc1S(=O)(=O)N1CCC(C)CC1	-9.4

Compound	hERG current change (%, negative = inhibition) at 10uM [%]
Cl.O=c1c(-c2ccccc2)coc2c(CN3CCCCC3)c(O)ccc12	14.6
Cc1cc(OCC(=O)c2ccc(C(F)(F)F)cc2)n2cnnc2n1	5.8
O=C(O)CSc1ccc2nnc(-c3cccnc3)n2n1	12.2
CCCNc1nc2c(c(=O)[nH]c(=O)n2C)n1CCc1ccccc1	4.04
COC(=O)c1cc(NC(=O)c2cccs2)ccc1N1CCOCC1	-1.74
COC(=O)c1sc2nc(SCc3cccc(Cl)c3)n(N)c(=O)c2c1C	1.39
COc1ccc(CNC(=O)CN(Cc2ccccc2)S(=O)(=O)c2ccc(Cl)cc2)cc1	-61.7
O=CN1CCN(C(C(=O)NC2CCCC2)c2ccc(Cl)cc2)CC1 (stereo not shown)	-14.8
CCN(CC)CCNC(=S)Nc1ccc(Cl)cc1	-21.7
CN(CC(=O)Nc1ccc(N2CCOCC2)cc1)CC(=O)Nc1cccc(C#N)c1	-13.9
O=C(CSc1nnc(-c2ccccc2)n1-c1ccc(Cl)cc1)N/N=C/c1ccco1	-55
Nc1nc(Cl)cc(Sc2ccc3ccccc3c2)n1	14.1
CCC(=NCCc1c[nH]c2ccccc12)c1c(O)n(C)c(=O)n(C)c1=O	-10.8
Cc1c(C(=O)N2CCC(C)CC2)cccc1[N+](=O)[O-]	26.1
CN1CCc2c1nc1ccccc1c2N.O=C(O)c1cc([N+](=O)[O-])ccc1Cl	-9.41
CCOc1ccc(Br)cc1C1C(C(=O)OC)=C(N)Oc2cc(N(C)C)ccc21 (stereo not shown)	21.4
Cl.O=C(NCC(c1cccs1)N1CCOCC1)c1ccc(Cl)s1 (stereo not shown)	-21.6
Cc1cc(C)n2nc(C(=O)OCC(=O)Nc3ccc4c(c3)OC(F)(F)O4)nc2n1	-63.8
C/C(=N\N1CCN(Cc2ccccc2Cl)CC1)c1ccc(F)cc1	2.05
CCC1(c2ccc(F)cc2)NC(=O)N(CC(=O)N2c3ccccc3NC(=O)CC2C)C1=O (stereo not shown)	-58.4
CCCCCCCCS(=O)C1CS(=O)(=O)CC1O (stereo not shown)	5.75
O=C1[C@@H]2CSCN2C(=O)CN1CCc1cccc(F)c1	-20.9
